Screening results from PubChem.
Rows were chosen to be rich in hits. Some 9.2% of all compounds tested hit in one or more screens of this group.
SMN2 splice up – qHTS Assay for Enhancers of SMN2 Splice Variant Expression. HEK293 SMN2-luciferase splicing reporter, luminescence, 30-36 h. Potency, µM (titrated, usually from 46.1 µM), actives largely listed as activators. actives 2.8% (n = 210,000); further: nearly all actives have a fitted effect of over 55% in size
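HEK293 cells carry an SMN2 minigene-luciferase reporter in which exon 7 inclusion puts luciferase in frame. Cells were seeded at 2000 cells/well, attached for 10-12 hours, then exposed to compounds for 30-36 hours at 37C before ONE-Glo luminescence.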
NPC1 prom act – qHTS Assay for NPC1 Promoter Activators; actives 2.4% (n = 320,000); Huh7 NPC1 promoter luciferase reporter, 24 h; Potency, µM (top dose mostly 9.22 µM), usual class: activators; further: nearly all actives have a fitted effect of over 60% in size
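Luciferase expression driven by the NPC1 promoter was measured in stably transfected Huh7 cells after a 24 h compound incubation, using a luciferase reagent and a luminescence read.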
FLuc counter – qHTS profiling assay for firefly luciferase inhibitor/activator using purifed enzyme and Km concentrations of substrates (counterscreen for miR-21 project); actives 6.9% (n = 360,000); Luciferin 4-monooxygenase (Photinus pyralis), P08659; Potency, µM (titrated, usually from 57.5 µM), hits mostly inhibitors; purified FLuc, Km substrates, luminescence inhibition; AID 588342, 2011; further: nearly all actives have a fitted effect of over 55% in size
Target sequence (P08659 whole entry, looked up): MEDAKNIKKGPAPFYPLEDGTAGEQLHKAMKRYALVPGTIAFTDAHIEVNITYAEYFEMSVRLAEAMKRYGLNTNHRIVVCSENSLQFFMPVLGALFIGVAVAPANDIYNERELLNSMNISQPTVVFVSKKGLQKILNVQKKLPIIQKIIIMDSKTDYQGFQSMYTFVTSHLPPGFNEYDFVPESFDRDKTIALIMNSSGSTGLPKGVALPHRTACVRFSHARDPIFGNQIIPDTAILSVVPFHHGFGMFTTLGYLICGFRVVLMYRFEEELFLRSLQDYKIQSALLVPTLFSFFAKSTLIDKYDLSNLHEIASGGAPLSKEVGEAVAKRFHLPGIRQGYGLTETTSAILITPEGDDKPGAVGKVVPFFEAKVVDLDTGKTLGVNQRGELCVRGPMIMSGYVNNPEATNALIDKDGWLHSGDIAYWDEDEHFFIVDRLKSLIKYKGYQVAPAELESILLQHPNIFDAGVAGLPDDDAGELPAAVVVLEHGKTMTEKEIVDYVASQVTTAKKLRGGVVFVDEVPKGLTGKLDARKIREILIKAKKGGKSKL
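Purified P. pyralis luciferase, 10 nM final, with Km-level 10 uM D-luciferin and 10 uM ATP in 50 mM Tris acetate pH 7.5, 10 mM Mg acetate, 0.01% Tween-20, 0.05% BSA; 6-point qHTS titration about 60 µM downward; luminescence read.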
ELG1 DNA repair – qHTS screen for small molecules that inhibit ELG1-dependent DNA repair in human embryonic kidney (HEK293T) cells expressing luciferase-tagged ELG1. HEK293T ELG1-luciferase reporter, luminescence, 16 h; DNA damage induced by 5-fluorouridine. Potency, µM (highest dose often 46.1 µM), actives largely listed as inhibitors. actives 2.3% (n = 330,000); further: nearly all actives have a fitted effect of over 55% in size
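Reporter activity after DNA damage by 5-fluorouridine is monitored. Compound-treated cells incubate 16 hr at 37 °C, then ONE-Glo is added for 30 min before luminescence reading.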
ELG1 genotox – qHTS screen for small molecules that induce genotoxicity in human embryonic kidney (HEK293T) cells expressing luciferase-tagged ELG1. HEK293T ELG1-luciferase reporter, luminescence, 16 h. Potency, µM (titrated, usually from 46 µM), hits mostly activators. actives 1.3% (n = 330,000). AID 504466, 2011; further: nearly all actives have a fitted effect of over 60% in size
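Screening used a luciferase reporter fused to human ELG1 in HEK293T cells. Luminescence was read on a CCD plate imager after 16 hr exposure and 30 min ONE-Glo incubation.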
Rab9 promoter act – qHTS Assay for Rab9 Promoter Activators. Huh7 Rab9 promoter-luciferase reporter, luminescence, 24 h. Potency, µM (highest dose often 9.22 µM), most hits filed as activators. actives 2.8% (n = 320,000). AID 485297, 2010; further: nearly all actives have a fitted effect of over 60% in size
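Quantitative HTS format; Huh7 Rab9-luciferase reporter cells (1500/well) receive compound 2 h post-plating, incubate 24 h at 37 °C, then get luciferase reagent for 10 min before luminescence reading.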
Numbers stand for hits; [ ] = another dose, or the depositor's remark. The call rests on the fitted dose curve; in most records, active means well fitted curve in the direction sought with a large enough effect; inconclusive means small, poorly fitted or top-dose-only effect, or another doubt; inactive means no such curve, though single readings can be large; an effect the other way counts as inactive or inconclusive.

Screening CCC(=O)Nc1nc2ccc(S(C)(=O)=O)cc2s1 returned SMN2 splice up inactive, NPC1 prom act inactive, FLuc counter inactive, ELG1 DNA repair inactive, ELG1 genotox inactive and Rab9 promoter act inactive.
For O=C(Cc1ccccc1)NC(=S)Nc1ccc2oc(-c3ccccc3)nc2c1 the results were SMN2 splice up 11µM, NPC1 prom act inconclusive, FLuc counter inconclusive, ELG1 DNA repair inconclusive, ELG1 genotox inconclusive and Rab9 promoter act inconclusive.
Cc1nc(NC(=O)c2ccccc2)sc1-c1csc(Nc2cccc(F)c2)n1 was read as SMN2 splice up inactive, NPC1 prom act inactive, FLuc counter 13µM, ELG1 DNA repair inconclusive, ELG1 genotox inactive and Rab9 promoter act inactive.
CCc1ccc(NC(=O)Cn2c(=O)n(Cc3ccco3)c(=O)c3cccnc32)cc1 was read as SMN2 splice up inactive and FLuc counter inactive.
Cn1nnnc1SCCCNCc1cccc(OCc2ccc(F)cc2)c1 was read as FLuc counter inactive.
`COc1ccc(-c2cn3cccc(C)c3n2)cc1Br` gave SMN2 splice up 11µM, NPC1 prom act 3.5µM, FLuc counter 2.4µM, ELG1 DNA repair inconclusive, ELG1 genotox inconclusive and Rab9 promoter act 2.8µM.
Screening CCOC(=O)Nc1cccc(C(=O)O)c1 returned SMN2 splice up 13µM, NPC1 prom act inconclusive, FLuc counter inactive, ELG1 DNA repair inconclusive, ELG1 genotox inactive and Rab9 promoter act inconclusive.
Screening Cc1ccc(C(=O)Oc2ccc3c(c2)ncn3C)cc1 returned NPC1 prom act inactive, FLuc counter 3µM, ELG1 DNA repair inconclusive, ELG1 genotox inactive and Rab9 promoter act inactive.
Screening Cc1ccc(CN=C2NC(=O)C(CC(=O)NCCc3ccccc3)S2)cc1 (stereo unspecified) returned SMN2 splice up inactive, NPC1 prom act inactive, FLuc counter inactive, ELG1 DNA repair inactive, ELG1 genotox inactive and Rab9 promoter act inactive.
`Clc1cccc(N2CCN(c3ncnc4c3nc3n4CCCCC3)CC2)c1` gave SMN2 splice up inactive and FLuc counter inactive.
Screening N/C(=N\OC(=O)CCCOc1ccccc1)c1cccc(Br)c1 returned SMN2 splice up inactive, NPC1 prom act inactive, FLuc counter inconclusive, ELG1 DNA repair inactive, ELG1 genotox inactive and Rab9 promoter act inactive.
`O=C(c1cc(-c2cccs2)nc2ccccc12)N1CCN(CCO)CC1` gave NPC1 prom act inactive, FLuc counter inconclusive, ELG1 DNA repair inactive, ELG1 genotox inactive and Rab9 promoter act inactive.
CCOC(=O)C1C(C(=O)OC)=C(c2ccc(OC)cc2)c2ccccc2N1S(=O)(=O)C(F)(F)F (stereo unspecified) was read as ELG1 DNA repair 12µM and ELG1 genotox inactive.
O=C(C[n+]1cc(-c2ccc(F)cc2)n2c1CCC2)c1cccs1 was read as NPC1 prom act 3.2µM, FLuc counter 2.4µM, ELG1 DNA repair inconclusive, ELG1 genotox inconclusive and Rab9 promoter act 2.5µM.
`CC1CCN(c2c(NCC3CCC(C(=O)NCCCc4ccccc4)CC3)c(=O)c2=O)CC1` (stereo unspecified) gave NPC1 prom act inactive, FLuc counter inactive, ELG1 DNA repair 10.3µM, ELG1 genotox inactive and Rab9 promoter act inactive.
COCCOCCn1c(/C=C/c2ccccc2)nc2ccccc21 was read as SMN2 splice up 13µM, NPC1 prom act 1.4µM, FLuc counter 1.7µM, ELG1 DNA repair inconclusive, ELG1 genotox inconclusive and Rab9 promoter act 1.4µM.
`O=C(COC(=O)C12CC3CC(CC(O)(C3)C1)C2)Nc1ccccc1OC(F)F` gave SMN2 splice up inactive, NPC1 prom act inactive, FLuc counter inconclusive, ELG1 DNA repair inactive, ELG1 genotox inactive and Rab9 promoter act inactive.
`O=C(/C=C/Nc1cccc(F)c1)c1ccco1` gave SMN2 splice up 12.6µM, NPC1 prom act inconclusive, FLuc counter 2.13µM, ELG1 DNA repair inconclusive, ELG1 genotox 3.16µM and Rab9 promoter act 2.51µM.
`Cc1cc(Cl)c(S(=O)(=O)N/N=C/c2ccc3c(c2)OCO3)c(Cl)c1` gave SMN2 splice up inconclusive, NPC1 prom act inactive, FLuc counter 15µM, ELG1 DNA repair inconclusive, ELG1 genotox inactive and Rab9 promoter act inactive.
For O=C(CCl)Nc1cc2[nH]c(=O)[nH]c2cc1Br the results were SMN2 splice up inactive, NPC1 prom act inactive, FLuc counter inactive, ELG1 DNA repair inconclusive, ELG1 genotox inactive and Rab9 promoter act inactive.
For Cc1cc(NC(=O)CC2CCCC2)n(-c2nc3ccccc3[nH]2)n1 the results were SMN2 splice up inactive, NPC1 prom act inactive, FLuc counter inactive, ELG1 DNA repair 23µM, ELG1 genotox inactive and Rab9 promoter act inactive.
CCCn1c(C)cc(C(=O)COc2ccc(S(=O)(=O)N(CC)CC)cc2[N+](=O)[O-])c1C was read as SMN2 splice up inactive[1.84 µM], NPC1 prom act inactive, FLuc counter inactive, ELG1 DNA repair 16µM, ELG1 genotox inactive and Rab9 promoter act inactive.
For Fc1ccc(CNc2nc(-c3ccc(Cl)cc3)cc(C(F)(F)F)n2)cc1 the results were SMN2 splice up inactive and FLuc counter inactive.
CCCc1cc(C(=O)Nc2nccs2)cs1 was read as SMN2 splice up 4µM, NPC1 prom act 1.8µM, FLuc counter 1.9µM, ELG1 DNA repair inconclusive, ELG1 genotox 1.3µM and Rab9 promoter act 1.3µM.
CSCc1ccc(C(=O)Nc2cccc(C)c2C)cc1 was read as SMN2 splice up 20µM, NPC1 prom act inconclusive, FLuc counter 12µM, ELG1 DNA repair inconclusive, ELG1 genotox inconclusive and Rab9 promoter act inconclusive.
`O=C(CCNS(=O)(=O)c1ccc(OC(F)(F)F)cc1)N1CCN(C/C=C/c2ccccc2)CC1` gave NPC1 prom act inactive, FLuc counter inactive, ELG1 DNA repair inactive, ELG1 genotox inactive and Rab9 promoter act inactive.
`CCOC(=O)Nc1ccc2c(CN3CCN(S(=O)(=O)c4ccc(C(C)C)cc4)CC3)cc(=O)oc2c1` gave NPC1 prom act inactive, FLuc counter inactive, ELG1 DNA repair inactive, ELG1 genotox inactive and Rab9 promoter act inactive.
`S=C(Nc1ccccc1)N1CCc2ccccc21` gave NPC1 prom act inactive, FLuc counter inconclusive, ELG1 DNA repair inactive, ELG1 genotox inactive and Rab9 promoter act inactive.
